Sampled rows, rich in hits. Any-hit rate of the full collection: about 3%.
PAFAH1B3 FP inh: blocks human PAF acetylhydrolase 1B catalytic subunit 3; Q15102; AID 492972; inhibition, % at 3.39 µM; recombinant PAFAH1B3, FP-rhodamine probe, fluorescence polarization; actives 0.28% (n = 340,000);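 active = inhibition above the screen-wide average of all tested compounds plus 3 SD, cut at about 25% in these data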;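 note: 0% = enzyme with DMSO only and 100% = wells lacking PAFAH1B3 protein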
Target sequence (Q15102 whole entry, looked up): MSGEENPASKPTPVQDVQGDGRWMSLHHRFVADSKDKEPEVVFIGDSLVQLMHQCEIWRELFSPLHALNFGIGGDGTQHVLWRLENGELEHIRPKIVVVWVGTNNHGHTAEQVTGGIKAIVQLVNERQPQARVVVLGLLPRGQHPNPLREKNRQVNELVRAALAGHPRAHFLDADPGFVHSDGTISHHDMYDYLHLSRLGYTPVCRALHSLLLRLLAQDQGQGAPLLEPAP
PAFAH1B2 FP inh: blocks human PAF acetylhydrolase 1b catalytic subunit 2. recombinant PAFAH1B2, FP-rhodamine activity probe, fluorescence polarization. actives 1.2% (n = 340,000). AID 492953. inhibition, % at 3.39 µM. P68402;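 active = inhibition above the mean of all tested compounds plus 3 SD, cut at about 24% in these data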;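 note: 0% = enzyme with DMSO and 100% = wells lacking PAFAH1B2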
Target sequence (P68402 whole entry, looked up): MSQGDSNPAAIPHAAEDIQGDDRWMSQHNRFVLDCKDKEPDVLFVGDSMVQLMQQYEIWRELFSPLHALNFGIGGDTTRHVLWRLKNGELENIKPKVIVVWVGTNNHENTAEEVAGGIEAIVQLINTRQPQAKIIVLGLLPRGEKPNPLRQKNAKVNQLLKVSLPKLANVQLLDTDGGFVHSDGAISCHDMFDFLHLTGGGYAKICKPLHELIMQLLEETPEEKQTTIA
PP5 primary: blocks human protein phosphatase 5 activity. P53041. purified PP5c, OMFP substrate fluorescence. inhibition, % at 6.7 µM. actives 0.18% (n = 320,000). AID 1987;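 active = inhibition above the campaign's mean inhibition across all tested compounds plus 3 SD, cut at about 9.5% in these data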;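 note: 0% = DMSO only and 100% = 100 µM cantharidin control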
PAFAH2 inh: PAFAH2 (human) inhibition | inhibition, % at 3.39 µM | recombinant PAFAH2, FP-rhodamine activity probe, fluorescence polarization | actives 0.99% (n = 340,000);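 active = inhibition above the mean over all tested compounds plus 3 SD, cut at about 30% in these data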;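 note: inhibitors block probe labeling of enzyme so polarization drops; 0% = enzyme with DMSO and 100% = wells lacking PAFAH2 protein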
pPAFAH inh: inhibitors of human plasma PAF acetylhydrolase (pPAFAH); Q13093; recombinant pPAFAH, FP-rhodamine probe fluorescence polarization; inhibition, % at 3.39 µM; actives 1.5% (n = 330,000); AID 463082;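 active = inhibition above the mean inhibition across the screen plus 3 SD, cut at about 25% in these data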;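 note: inhibitors block binding of the rhodamine activity-based probe so polarization drops; 0% = enzyme with DMSO and 100% = wells lacking pPAFAH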
CTSL1 counter: blocks F. hepatica cathepsin L1 in PFM18AAP counter-screen; inhibition, % at 5.96 µM; recombinant F. hepatica cathepsin L1, Z-Leu-Arg-MCA fluorescence; AID 1906; actives 0.49% (n = 300,000);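 active = inhibition above the mean of all tested compounds plus 3 SD, set per screening campaign, cut at about 17% in these data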;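 note: 0% = plate median of test compound wells and 100% = 1 µM Z-Phe-Ala-diazomethylketone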
* marks the source's active call; other numbers are inactive results; . = not tested or not shown.

SMILES	PAFAH1B3 FP inh	PAFAH1B2 FP inh	PP5 primary	PAFAH2 inh	pPAFAH inh	CTSL1 counter
CN(C)S(=O)(=O)c1ccc(C(=O)NNc2nc(-c3ccccc3)c3cc(Br)ccc3n2)cc1	3.8	2.6	2.3	-2.4	30.4*	3.8
CC(/C=C/C1(O)C(C)CC(O)CC1(C)C)OC1OC(CO)C(O)C(O)C1O (configuration not stated)	7.2	0.9	4.5	6.0	1.1	55.1*
N#CC1=C(SCc2ccccc2)NC(=O)CC1c1ccc(O)cc1 (configuration not stated)	-10.3	6.5	2.5	0.8	26.1*	-4.3
S=c1[nH]nc(Cc2ccccc2)n1-c1cccc2ccccc12	-6.3	28.0*	1.9	1.9	4.3	-2.1
O=c1[nH]c(=S)n(C2CCCCC2)c(O)c1C=NCCN1CCOCC1	4.1	28.6*	1.7	3.6	6.7	1.0
CCN(c1ccccc1)c1nc(C#N)nc(N(CC)c2ccccc2)n1	-0.1	4.4	0.9	2.1	2.8	29.6*
CCN1CCN(S(=O)(=O)c2ccc(Cl)c(C(=O)NC3CC3)c2)CC1	8.5	24.2*	0.2	5.4	-1.5	.
CCCCCCC[C@@H](C/C=C/CCC(=O)O)OC	7.6	9.7	.	-0.3	10.6	.
O=C(OCc1c(Cl)cccc1Cl)c1cccnc1Cl	0.3	-2.4	2.1	5.4	31.6*	2.5
NC(=S)N/N=C1/CCSc2ccc3ccccc3c21	6.4	0.8	4.5	3.8	0.9	25.4*
COc1ccc(NC(=O)Nc2cccc3c2O[C@H](CN(C)S(C)(=O)=O)[C@@H](C)CN([C@H](C)CO)C3=O)cc1	1.3	-0.8	.	4.4	-3.1	.
COc1ccc2cc(S(=O)(=O)NCc3cccnc3)ccc2c1	1.1	1.6	1.7	-7.7	1.2	-3.5
CC(=O)N1CCN=C1SCc1cccc(F)c1	-2.0	5.2	-0.1	-4.0	-4.2	1.9
Cc1ccc(CNC(=O)CCc2ccc(S(=O)(=O)NC3CCCCC3)cc2)cc1	3.8	1.0	0.9	2.6	15.2	-3.9
CN(C)CC(=O)Nc1ccc(Oc2ccc(Cl)cc2)cc1	7.3	3.9	0.1	5.9	25.5*	-2.2
CCOc1ccccc1NC(=O)COC(=O)C12CC3CC(CC(O)(C3)C1)C2	4.1	1.2	.	5.2	.	.
O[C@@H]([C@H](O)[C@H](O)CBr)[C@H](O)CBr	4.4	-1.1	-0.5	-1.9	2.0	25.8*
Nc1ncnc(NC2CCS(=O)(=O)C2)c1[N+](=O)[O-] (configuration not stated)	-3.6	0.1	2.9	-1.3	3.4	49.1*
NC(=O)N/N=C/c1c(Sc2nnnn2-c2ccccc2)nc2ccccn2c1=O	7.5	4.1	-1.5	1.6	0.0	2.7
Cc1ccc(C)c(OCCC(=O)N2CCN(S(=O)(=O)c3ccc([N+](=O)[O-])cc3)CC2)c1	9.0	8.4	1.7	25.4	3.0	.
COc1ccc(C(C)=O)cc1CSc1nnc(Nc2ccccc2)s1	12.9	1.7	0.2	10.0	6.6	1.6
Cc1nc2cc(NCc3ccc(Cl)cc3)ccc2n1C	-2.0	27.6*	2.3	-1.6	0.7	2.0
O=C(C[C@H]1C/C=C\C[C@@H](Cc2ccc(F)cc2)C(=O)OC[C@H]2CCCN2C1=O)N[C@H](CO)Cc1ccccc1	-6.0	28.5*	.	7.3	-5.8	.
CC[C@H](C)/C=C(C)/C=C/C(=O)Cc1cc(O)c(C)c(O)c1C=O	-3.0	-1.9	3.2	-1.6	32.1*	-0.4
COc1cccc(-c2nnc(Nc3nc4c(F)cccc4s3)o2)c1	9.0	14.1	0.3	25.1	29.4*	3.6
COc1ccc(S(=O)(=O)N2CCOCC2)cc1NC(=O)C1CCN(S(=O)(=O)c2ccc(Cl)cc2)CC1	-0.2	3.4	.	-8.3	.	.
Cc1cccc(Nc2nnc(SCC(=O)Nc3cccnc3Cl)s2)c1	7.0	3.4	4.1	-2.0	4.7	27.0*
O=C(COc1ccc2ccc(=O)oc2c1)Nc1cccc(S(=O)(=O)N2CCCCC2)c1	2.1	2.1	-0.7	4.5	0.4	.

Source: PubChem (The Scripps Research Institute Molecular Screening Center)
